Measurements as given in the supplement of paper PMC13380429.

Test system: Vero E6 infected with SARS-CoV-2
Experiment: inhibition of SARS-CoV-2 cytopathic effect; higher = more antiviral protection, active = above 15
Conditions: 48 h

Measured: inhibition of SARS-CoV-2 cytopathic effect

OCCCNc1ccccc1 [3-anilinopropan-1-ol]
inactive: 1 nM -0.17% | 8.33 nM 2.09% | 100 nM -0.59% | 833.33 nM -0.07% | 10000 nM 1.39%

C[C@@H](Oc1ccc(Cl)cc1)c1ccnc2ncnn12
inactive: 1 nM -0.64% | 8.33 nM 0.02% | 100 nM -0.48% | 833.33 nM -2.21% | 10000 nM -3.4%

CCC[N+]12[C@H](O)[C@@H](CC)[C@@H]3C[C@H]1[C@@H]1N(C)c4ccccc4[C@]14C[C@H]2[C@@H]3[C@H]4O [neo-gilurytmal]
inactive: 1 nM -1.96% | 8.33 nM -1.28% | 100 nM 0.64% | 833.33 nM 1.4% | 10000 nM -3.83%

O=C(c1ccc(/C=C/c2n[nH]c3ccccc23)cc1)N1CCNCC1
inactive: 1 nM 0.11% | 8.33 nM 1.26% | 100 nM 0.85% | 833.33 nM 0.22% | 10000 nM -1.99%

CNC[C@H](O)[C@@H](O)[C@H](O)[C@H](O)CO [meglumine]
inactive: 1 nM -10% | 8.33 nM -10.3% | 100 nM -6.44% | 833.33 nM -11.4% | 10000 nM -10.1%

CN[C@H](CC(C)C)C(=O)N[C@H]1C(=O)N[C@@H](CC(N)=O)C(=O)N[C@H]2C(=O)N[C@H]3C(=O)N[C@H](C(=O)N[C@H](C(=O)O)c4cc(O)cc(O)c4-c4cc3ccc4O)[C@H](O)c3ccc(c(Cl)c3)Oc3cc2cc(c3O[C@@H]2O[C@H](CO)[C@@H](O)[C@H](O)[C@H]2O[C@H]2C[C@](C)(N)[C@H](O)[C@H](C)O2)Oc2ccc(cc2Cl)[C@H]1O
inactive: 1 nM 0.55% | 8.33 nM 1.31% | 100 nM -0.56% | 833.33 nM 3.7% | 10000 nM 0.87%

COC(=O)C1=C(C)NC(C)=C(C(=O)OCC(C)C)C1c1ccccc1[N+](=O)[O-] (stereo not given) [nisoldipine]
inactive: 1 nM -1.53% | 8.33 nM 0.72% | 100 nM -2.24% | 833.33 nM -0.83% | 10000 nM 1.64%

C[C@]12CC[C@H]3[C@@H](CC[C@@]45O[C@@H]4C(O)=C(C#N)C[C@]35C)[C@@H]1CC[C@@H]2O [trilostane]
inactive: 1 nM 1.21% | 8.33 nM -0.28% | 100 nM -1.2% | 833.33 nM 0.24% | 10000 nM 2.15%

COc1ccc(CCN)cc1OC [homoveratrylamine]
inactive: 1 nM 0.49% | 8.33 nM 7.09% | 100 nM 12.7% | 833.33 nM 5.43% | 10000 nM 11.1%

C1=C2CCCN[C@H]2[C@@H]2C[C@H]1[C@H]1CCCCN1C2 [aloperine]
inactive: 1 nM -0.36% | 8.33 nM 2.25% | 100 nM -0.38% | 833.33 nM 0.5% | 10000 nM -1.11%

CC(CN(C)C)C(C)(O)Cc1ccc(Cl)cc1 (stereo not given) [clobutinol]
inactive: 1 nM -0.23% | 8.33 nM 2.65% | 100 nM 1.61% | 833.33 nM -3.1% | 10000 nM -0.69%

COc1cc(N2CCC(N3CCN(C)CC3)CC2)ccc1Nc1ncnc(Nc2ccccc2S(=O)(=O)C(C)C)n1
inactive: 1 nM 1.25% | 8.33 nM -0.68% | 100 nM 1.16% | 833.33 nM 2.18% | 10000 nM -7.16%

NC[C@@H]1O[C@H](O[C@@H]2[C@@H](CO)OC(O[C@@H]3[C@@H](O)[C@H](N)C[C@H](N)[C@H]3OC3O[C@H](CN)[C@@H](O)[C@H](O)[C@H]3N)[C@@H]2O)[C@H](N)[C@@H](O)[C@@H]1O (stereo not given in full)
inactive: 1 nM -1.31% | 8.33 nM -1.2% | 100 nM 0.22% | 833.33 nM 1.17% | 10000 nM -0.07%

COc1cc2ncn(-c3cc(OCc4ccccc4C(F)(F)F)c(C(N)=O)s3)c2cc1OC
inactive: 1 nM -9.5% | 8.33 nM -5.03% | 100 nM -7.65% | 833.33 nM -5.41% | 10000 nM -1.95%

O=C(O)C(=O)CBr [3-bromopyruvate]
inactive: 1 nM -3.69% | 8.33 nM 1.4% | 100 nM 4.96% | 833.33 nM 0.7% | 10000 nM 1.43%

CN(C[C@@H]1COCCO1)S(=O)(=O)Nc1ccc2ccc3ncc(-c4cnn(C)c4)cc3c(=O)c2c1
inactive: 1 nM -0.78% | 8.33 nM 1.08% | 100 nM -0.46% | 833.33 nM -1.97% | 10000 nM -4.16%

O=C(c1ccc(F)c(F)c1Nc1ccc(I)cc1F)N1CC(O)([C@@H]2CCCCN2)C1 [cobimetinib]
inactive: 1 nM -0.38% | 8.33 nM -3.42% | 100 nM -9.73% | 833.33 nM -11.8% | 10000 nM -12.2%

COc1ccc(-c2cc(=O)c3c(O)cc(O[C@@H]4O[C@H](CO[C@@H]5O[C@@H](C)[C@H](O)[C@@H](O)[C@H]5O)[C@@H](O)[C@H](O)[C@H]4O)cc3o2)cc1O [diosmin]
inactive: 1 nM 3.94% | 8.33 nM -0.11% | 100 nM -2.26% | 833.33 nM 4.64% | 10000 nM -2.85%

CCc1cc2c(cc1CC)CC(NC[C@H](O)c1ccc(O)c3[nH]c(=O)ccc13)C2 [indacaterol]
inactive: 1 nM -4.02% | 8.33 nM -0.7% | 100 nM -0.83% | 833.33 nM -1.99% | 10000 nM -2.01%

CCCCNNC(=O)c1ccc(Br)cc1
inactive: 1 nM 2.76% | 8.33 nM 1.2% | 100 nM 2.26% | 833.33 nM 3.31% | 10000 nM -5.28%

O=C(OCC(COC(=O)c1cccnc1)(COC(=O)c1cccnc1)COC(=O)c1cccnc1)c1cccnc1 [niceritrol]
inactive: 1 nM -3.51% | 8.33 nM -0.29% | 100 nM 2.18% | 833.33 nM 0.03% | 10000 nM 6.17%

CC#CC(=O)N1CCC[C@H]1c1nc(-c2ccc(C(=O)Nc3ccccn3)cc2)c2c(N)nccn12 [acalabrutinib]
inactive: 1 nM 2.14% | 8.33 nM -0.44% | 100 nM 0.31% | 833.33 nM -0.11% | 10000 nM -0.34%

COc1ccc(-c2oc3c(CC=C(C)C)c(O[C@@H]4O[C@H](CO)[C@@H](O)[C@H](O)[C@H]4O)cc(O)c3c(=O)c2O[C@@H]2O[C@@H](C)[C@H](O)[C@@H](O)[C@H]2O)cc1 [icariin]
inactive: 1 nM 4.38% | 8.33 nM 3.84% | 100 nM 1.25% | 833.33 nM -0.92% | 10000 nM -4.04%

O=C1c2ccccc2C(=O)C1c1ccc(Br)cc1 [bromindione]
inactive: 1 nM -0.87% | 8.33 nM 2.1% | 100 nM -2.65% | 833.33 nM 1.04% | 10000 nM 0.05%

C#CC[C@H](c1nc2cc(Cl)ccc2c(=O)n1Nc1ccccc1)N(CCCN)C(=O)c1cccc(Cl)c1F
inactive: 1 nM -0.8% | 8.33 nM -0.99% | 100 nM 0.22% | 833.33 nM 1.38% | 10000 nM -9.07%

CNCC[C@@H](Oc1ccccc1C)c1ccccc1 [atomoxetine]
inactive: 1 nM 1.13% | 8.33 nM 1.43% | 100 nM 3.37% | 833.33 nM 2.34% | 10000 nM -2.83%

CC(C(=O)O)c1cccc(Oc2ccccc2)c1 (stereo not given) [fenoprofen]
inactive: 1 nM -0.67% | 8.33 nM -2.89% | 100 nM 0.97% | 833.33 nM -1.9% | 10000 nM -3.01%

O=C1NCC2(CCN(CCc3ccccc3)CC2)O1 [fenspiride]
inactive: 1 nM -2.77% | 8.33 nM -1.55% | 100 nM 2.18% | 833.33 nM 0.71% | 10000 nM 0.43%

c1ccc(Oc2cccnc2)cc1
inactive: 1 nM 2.35% | 8.33 nM 1.64% | 100 nM 1.02% | 833.33 nM 2.24% | 10000 nM 1.23%

OCc1ccccc1O[C@@H]1O[C@H](CO)[C@@H](O)[C@H](O)[C@H]1O [salicin]
inactive: 1 nM 0.33% | 8.33 nM 2.34% | 100 nM 1.75% | 833.33 nM 2.27% | 10000 nM 5.91%

CC(C)N(CCC(C(N)=O)(c1ccccc1)c1ccccn1)C(C)C (stereo not given) [disopyramide]
inactive: 1 nM -2.08% | 8.33 nM -2.32% | 100 nM -1.92% | 833.33 nM -0.48% | 10000 nM -5.17%

COc1cc2c(cc1OC)[C@@H]1Cc3ccc(OC)c(OC)c3CN1CC2 [rotundine]
inactive: 1 nM -0.42% | 8.33 nM -2.68% | 100 nM -1.22% | 833.33 nM 4.97% | 10000 nM 3.54%

COc1cc(OC2CCN(C)CC2)ccc1Nc1ncc2c(n1)n(C1CCCC1)c(=O)n2C
inactive: 1 nM 1.63% | 8.33 nM 2.01% | 100 nM -2.6% | 833.33 nM 0.1% | 10000 nM 11.1%

CC(C)(Sc1cc(C(C)(C)C)c(O)c(C(C)(C)C)c1)Sc1cc(C(C)(C)C)c(O)c(C(C)(C)C)c1 [probucol]
inactive: 1 nM -0.06% | 8.33 nM 2.66% | 100 nM 0.1% | 833.33 nM -0.2% | 10000 nM 1.98%

CN(C)C(=O)Nc1cccc(-c2ccc(N(C)C)cc2)c1 [atglistatin]
inactive: 1 nM -1.57% | 8.33 nM -1.64% | 100 nM 1.22% | 833.33 nM 0.77% | 10000 nM 1.31%

O=[N+]([O-])/C=C/c1ccc2c(c1)OCO2 [3,4-methylenedioxy-beta-nitrostyrene]
inactive: 1 nM -1.15% | 8.33 nM 0.64% | 100 nM -1.64% | 833.33 nM -3.16% | 10000 nM 7.29%

CC(C)[C@@H]1C(=O)N(S(C)(=O)=O)[C@@H]2CCN(C(=O)/C=C/CN3CCCCC3)[C@H]21
inactive: 1 nM -0.03% | 8.33 nM -1.45% | 100 nM 1.05% | 833.33 nM -0.28% | 10000 nM 0.66%
